Source: PubChem (National Center for Advancing Translational Sciences (NCATS))
An excerpt weighted towards active compounds, which were near 2.3% of everything screened.
Abeta yeast res: A-beta toxicity reversal in yeast; Potency, µM (highest dose often 46.1 µM), hits mostly activators; 410,000 tested, 0.063% active; yeast expressing A-beta42, growth rescue, OD600, 48 h; response scale: 0% DMSO, 100% iron-clioquinol control; further: nearly all actives have a fitted effect of over 55% in size
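Yeast growth medium received pinned compounds, then yeast cells expressing toxic A-beta were added; plates incubated at 30 C for 48 hr. Growth read as absorbance at 600 nm, normalized to DMSO and equimolar FeCl3 plus clioquinol controls.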
aSyn rescue: rescues yeast growth from alpha-synuclein toxicity; AID 652106; Potency, µM (highest dose often 46.1 µM), most hits filed as activators; 370,000 tested, 0.14% active; Yeast expressing alpha-synuclein, growth rescue, BacTiter-Glo, 24 h; further: nearly all actives have a fitted effect of over 65% in size
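Rescue of yeast growth: cells expressing toxic alpha-synuclein, induced in galactose at OD600 0.02, incubated with compound 24 h at 30 C. ATP luminescence quantified growth; inhibitors of toxicity appear as activators.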
pAkt inh: inhibitors of Akt phosphorylation; Neuro2A IGF-stimulated pAkt S473 HTRF, 20 min; stronger effect = lower value; 360,000 tested, 0.32% active; activity change, % for hits at 50 µM; AID 651550; in the data active means activity change below about -80%; inconclusive means mostly about -51% to -80%
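Neuro2A cells (4,500/well, DMEM with 0.5% FBS) were treated with compound at a single 50 µM final concentration, stimulated with 6 nM IGF for 20 min at 37 °C, and lysed. Phospho-Akt Ser473 was read by HTRF as 665/615 ratio ×10^4.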
TDP-43 yeast inh: TDP-43 toxicity inhibition in yeast; TDP-43 expressing yeast growth rescue, BacTiter-Glo, 24 h; Potency, µM (highest dose often 46.1 µM), most hits filed as activators; 410,000 tested, 1.8% active; further: nearly all actives have a fitted effect of over 50% in size
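Cell-based yeast growth screen: TDP-43 expression induced in galactose, inoculum OD600=0.02 after raffinose pregrowth to mid-log. Read-out BacTiter-Glo luminescence at 24 hr, 30 deg C; inhibition of toxicity seen as signal increase.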
FUS suppressor: suppressors of FUS proteinopathy in yeast | S. cerevisiae FUS-expressing, growth rescue, OD600, 24 h | Potency, µM (series often up to 76.6 µM), actives largely listed as activators | 390,000 tested, 0.24% active | AID 1347120; further: nearly all actives have a fitted effect of over 55% in size
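Yeast FUS proteinopathy model; galactose-induced FUS (2%), starting OD 0.005. Cpds in dilution series, 24hr, 30C, 99% humidity. Abs 600 nm growth. Pos ctrl CP55940 (top 92uM final); neg ctrl DMSO.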
Of the large screens only hits and unclear results are named; the others gave an inactive call. Unless noted, the call rests on the fitted dose curve; in most records, active means well fitted curve in the direction sought with a large enough effect; inconclusive means small, poorly fitted or top-dose-only effect, or another doubt; inactive means no such curve, though single readings can be large; an effect the other way counts as inactive or inconclusive.

CN(N=O)c1ccc(C=C2C=Cc3ccccc32)cc1	none (no result: FUS suppressor)
COc1ccc(C(CC(=O)Nc2ccc(C(C)=O)cc2)N2Cc3ccccc3C2=O)cc1 (centres undefined)	none (no result: aSyn rescue, pAkt inh)
Cc1cc(C)c2oc(-c3cccc(N)c3)nc2c1	TDP-43 yeast inh 11µM
O=[N+]([O-])/C=C/c1cn(Cc2ccccc2)c2ccccc12	TDP-43 yeast inh 10µM
O=C1CCCC2=C1C(c1ccc(Cl)cc1)N=C(Nc1nc3ccccc3o1)N2 (centres undefined)	none (no result: Abeta yeast res, pAkt inh, TDP-43 yeast inh, FUS suppressor)
O=C1CCC[C@@H]2Cc3[nH]c4c(Cl)ccc(Cl)c4c3[C@@H]3CCN1[C@H]23	TDP-43 yeast inh 28.2µM
CC(C)NC(=O)NC(=O)COC(=O)c1ccc(OC(F)(F)F)cc1	Abeta yeast res 10µM, TDP-43 yeast inh inconclusive (no result: FUS suppressor)
Cc1ccc(/C(N)=N/OC(=O)c2ccc3c(c2)OCO3)cc1	TDP-43 yeast inh inconclusive
COc1ccc(-c2c3c(=O)n(C)c(=O)n(C)c3c3c(-c4cccc(C)c4)nc4ccccc4n23)cc1	TDP-43 yeast inh 16µM (no result: aSyn rescue, pAkt inh)
CCCCCCCCCCn1cc(C(C)=O)c(=O)[nH]c1=O	none
COc1ccc(Cl)cc1NC(=S)NCCSc1ccc(C)cc1	TDP-43 yeast inh 22.4µM (no result: FUS suppressor)
COc1ccc(-n2ncc(Cl)c(Cl)c2=O)cc1	TDP-43 yeast inh inconclusive
CCc1sc(-c2cc3ccc(O)cc3oc2=O)nc1-c1ccc(C)cc1	none (no result: Abeta yeast res, pAkt inh, TDP-43 yeast inh, FUS suppressor)
CCN(CC)c1ccc(NC(=O)Nc2ccccc2C(F)(F)F)cc1	pAkt inh -115.8%
O=c1c(Cl)c(Cl)cnn1Cc1nnc(-c2ccccc2Br)o1	TDP-43 yeast inh 13µM
CC(=O)Nc1ncc(Cc2cccc(Cl)c2)s1	none
CC(=O)Nc1ccc(C(=O)CCl)cc1	TDP-43 yeast inh 10µM
CCOC(=O)C1CCCN(C(=O)c2cc3c(=O)n(C)c4ccccc4c3s2)C1 (centres undefined)	TDP-43 yeast inh 20µM (no result: aSyn rescue, pAkt inh)
O=C(c1ccccc1)n1ccn(-c2ccccc2)c1=S	TDP-43 yeast inh 11µM
COC(=O)Cn1c2ccccc2c(=O)n1C(C)CBr (centres undefined)	none
CCOC(=O)CS(=O)(=O)c1nc(-c2ccccc2)cc(C(F)(F)F)n1	TDP-43 yeast inh 22.4µM
c1ccc(-c2csc(NNC3=NCCCCC3)n2)cc1	FUS suppressor inconclusive
O=C(CN1CCC2(CC1)OCCO2)c1c[nH]c2ccccc12	pAkt inh -121.6%
Cc1nc(CS(=O)(=O)c2ccccc2)cc(Sc2ccc(Cl)cc2Cl)n1	TDP-43 yeast inh 13µM
Cc1ccc(NS(=O)(=O)c2c(C)ccc3nsnc23)c([N+](=O)[O-])c1	TDP-43 yeast inh 22.4µM
Cc1cccc(OCCCCn2c(C3CC(=O)N(c4ccc(C)cc4C)C3)nc3ccccc32)c1 (centres undefined)	TDP-43 yeast inh 31.6µM, FUS suppressor inconclusive (no result: aSyn rescue, pAkt inh)
CCCCc1c(C)c2cc(C)ccc2[nH]c1=O	TDP-43 yeast inh 10µM
O=C(COC(=O)/C=C/c1ccccc1)Nc1cccnc1Cl	none
COc1ccc(-c2nnc3sc(-c4ccco4)nn23)cc1OC	none
Cc1cccc(-c2cc3nc(-c4ccccc4)cc(N4CCC5(CC4)OCCO5)n3n2)c1	TDP-43 yeast inh 35µM
c1ccc(-c2csc(Nc3ccccn3)n2)cc1	Abeta yeast res inconclusive, TDP-43 yeast inh inconclusive
O=C(CSCC(=O)N1CCCCC1)Nc1nc(-c2ccccc2)c(-c2ccccc2)s1	TDP-43 yeast inh inconclusive, FUS suppressor 18µM
O=C(COC(=O)c1ccc2ncsc2c1)NCc1ccccc1Cl	TDP-43 yeast inh 20µM
CC(C)c1ccc(CNc2nc(-c3ccco3)nn2S(=O)(=O)c2ccc(F)cc2)cc1	none (no result: aSyn rescue, pAkt inh)
O=C(CSc1nc2c([nH]c3ccccc32)c(=O)n1-c1cccc(Cl)c1)c1ccccc1	none (no result: pAkt inh)
COc1ccc(Cl)cc1NC(=O)Cc1coc2c(C)c(C)ccc12	none (no result: aSyn rescue, pAkt inh)
CCc1nc2c(OCC(=O)c3ccc(Cl)cc3Cl)cccn2c1N(C)C(=O)c1ccncc1	none
O=C(C1CCCC1)N1CCC(CO)(Cc2ccccc2Cl)CC1	Abeta yeast res inconclusive, TDP-43 yeast inh 20µM
COc1ccc(OC(F)(F)F)cc1CC1(C)C(=O)Nc2ccc(-c3ccsc3)cc21 (centres undefined)	TDP-43 yeast inh 14µM
COC(=O)/C(=C1/Oc2cc(C)oc(=O)c2S1)C(F)(F)F	TDP-43 yeast inh 8.9µM (no result: FUS suppressor)
Cc1ccccc1OCC(=O)NCC(=O)OCC(=O)c1ccc(Br)cc1	none (no result: Abeta yeast res, pAkt inh, TDP-43 yeast inh, FUS suppressor)
CCOC(=O)C1CCN(C2=NC(=O)/C(=C/c3ccc(Cl)cc3)S2)CC1	TDP-43 yeast inh 20µM
Cc1ccc(-c2nc3nc(C)cc(Nc4ccccc4O)n3n2)cc1	TDP-43 yeast inh inconclusive (no result: pAkt inh)
CNc1nnc(C(F)(F)F)s1	none
CCNC(=O)c1ccccc1NC(=O)c1cccc(S(=O)(=O)N2CCC(C)CC2)c1	pAkt inh -101%
O=S(=O)(c1ccccc1C(F)(F)F)N1CCN(c2nc(-c3cccs3)nc3ccccc23)CC1	none (no result: Abeta yeast res, pAkt inh, TDP-43 yeast inh, FUS suppressor)
Cc1cc(OCc2cc(C(=O)NC(C)c3cnn(C)c3)no2)cc(C)c1Cl (centres undefined)	aSyn rescue inconclusive, TDP-43 yeast inh 32µM
COc1ccc(C(=O)O/N=C(\N)c2ccccn2)cc1	none
O=C(O)c1ccccc1-n1c2ccccc2c2ccccc21	aSyn rescue inconclusive, TDP-43 yeast inh 20µM
O=C(CN1C(=O)CC(c2ccco2)Sc2ccccc21)Nc1ccc(Br)cc1 (centres undefined)	none (no result: pAkt inh)
CC1CCN(C(=O)CSc2nc3ccccc3s2)CC1	TDP-43 yeast inh inconclusive (no result: FUS suppressor)
Oc1ccc(-c2nccc(-c3cccs3)n2)cc1	TDP-43 yeast inh 13µM
CCOc1ccc(NC(=O)CSC2=Nc3ccccc3C3=NC(CCC(=O)NCc4ccccc4)C(=O)N23)cc1 (centres undefined)	none (no result: aSyn rescue, pAkt inh)
Cn1nc(CC(=O)Nc2ccc3c(c2)CCC3)c2ccccc2c1=O	pAkt inh -126.0%
